# Data: PubChem BioAssay (NCI)
# This is part of a sample that, as a whole, favours compounds with a hit. Of some 83,000 tested, about 20% had one in any assay.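 Activity criterion: percent growth below 10, measured after cells in 96-well plates were exposed to a single compound concentration for 48 hours.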 Unmarked numbers belong to inactive results. Activity calls are given as the source filed them.
# Columns and labels:
# Test in all cases: NCI-60 one-dose screen, 48 h (100 = growth as untreated, 0 = no growth, -100 = all killed)
# Settings in all cases: 10 µM unless noted
# SR leukemia = test system: SR leukemia
# RPMI-8226 leukemia = test system: RPMI-8226 leukemia
# OVCAR-8 ovarian = test system: OVCAR-8 ovarian
# OVCAR-5 ovarian = test system: OVCAR-5 ovarian
# OVCAR-4 ovarian = test system: OVCAR-4 ovarian
# SK-OV-3 ovarian = test system: SK-OV-3 ovarian
# IGROV1 ovarian = test system: IGROV1 ovarian
# OVCAR-3 ovarian = test system: OVCAR-3 ovarian
# HS 578T breast = test system: HS 578T breast
# NCI/ADR-RES ovarian = test system: NCI/ADR-RES ovarian
SMILES,growth (SR leukemia),growth (RPMI-8226 leukemia),growth (OVCAR-8 ovarian),growth (OVCAR-5 ovarian),growth (OVCAR-4 ovarian),growth (SK-OV-3 ovarian),growth (IGROV1 ovarian),growth (OVCAR-3 ovarian),growth (HS 578T breast),growth (NCI/ADR-RES ovarian)
CC1(C)COB(OCC(C)(C)COB2OCC(C)(C)CO2)OC1,102%,118%,100%,108%,113%,109%,105%,110%,108%,109%
Nc1ncc(-c2ccc3ncnc(Nc4cccc(Cl)c4)c3c2)cn1,33.6%,44.5%,46.8%,26.4%,70%,-10% (active),5.88% (active),27.3%,16.4%,52.2%
O=C(CSC(=S)n1cnnc1)NC(=O)c1ccccc1,85.3%,100%,115%,100%,100%,105%,108%,96.7%,103%,99.7%
CCN(CC)Cc1cc(C=C2C(=O)NC(=S)NC2=O)cc(OC)c1O,109%,110%,113%,104%,122%,111%,112%,114%,103%,110%
CCN1CCN(C(=O)[C@]23CCC(C)(C)C[C@@H]2C2=CC[C@@H]4[C@@]5(C)CCC(=O)C(C)(C)[C@@H]5CC[C@@]4(C)[C@]2(C)CC3)CC1,12.2%,9.86% (active),63%,72.2%,50.7%,70.1%,65%,56.4%,40.7%,39.7%
Nc1nc(N)c(-c2ccc(Cl)c(Cl)c2)c(CBr)n1,62.1%,80.2%,75.6%,55.3%,107%,99%,47.5%,106%,91.9%,58.2%
N#Cc1c(-c2ccc(Cl)cc2)nc(NN2C(=O)c3ccccc3C2=O)nc1N1CCOCC1,84%,105%,102%,102%,98.7%,106%,109%,113%,101%,107%
Cn1c(=O)cc2c3c(c(NCCCO)ccc31)C(=O)c1ccccc1-2,13.4%,54.6%,33.2%,65.6%,47.7%,51.6%,41.8%,54.4%,60.2%,57.1%
COc1ccc(C/C(C)=C(\c2ccc(Cl)cc2)c2ccc(OCCN3CCCCC3)cc2)cc1,80.6%,90.6%,94.9%,81.4%,102%,103%,99.9%,114%,86.8%,108%
Nc1cnc(C(=O)NNc2nc3cc(F)ccc3n3cccc23)cn1,25.5%,52.6%,27.6%,56.6%,31.3%,37.9%,26%,20.9%,80.4%,16.2%
O=C(Nc1nc(-c2ccc(Cl)cc2)nc2c1sc(=S)n2-c1ccccc1)C(F)(F)F,19.9%,51.2%,27.1%,62.6%,-53.5% (active),25.2%,32.9%,16.8%,11.5%,32%
CC(O)(c1ccccc1)C(c1ccccc1)C1CCCCN1 (stereo not given),101%,102%,101%,113%,97.9%,113%,80.5%,105%,107%,105%
Cc1ccccc1/C=C/C(=O)c1cccc(OCCCOc2cccc(C(=O)/C=C/c3ccccc3C)c2)c1,25.8% [3 µM],-23.2% [3 µM] (active),101% [3 µM],126% [3 µM],84.6% [3 µM],109% [3 µM],102% [3 µM],99.4% [3 µM],99.7% [3 µM],101% [3 µM]
COCCOc1cc2ncnc(N3CCN(c4cc(S(C)(=O)=O)c(C)cc4Cl)CC3)c2cc1OCCOC,77%,76%,83.2%,109%,103%,105%,98%,96.1%,90.6%,83.2%
Cc1cn(-c2cc(NC(=O)c3cccc(C#Cc4cccc5[nH]nc(N)c45)c3)cc(C(F)(F)F)c2)cn1,28.3%,13.8%,28.5%,28.8%,45.6%,99.4%,15.4%,75.3%,31.4%,67.1%
COc1ccc(-c2nn(-c3cccc(Cl)c3)cc2-c2cc(-c3ccc(Br)cc3)nc(N)n2)cc1,82%,84.1%,98.9%,97.2%,96%,102%,89.2%,107%,99.7%,99.8%
CC1CCN(S(=O)(=O)c2ccc(S(=O)(=O)N3CCCC(c4nc5c(nnn5Cc5cccc(Cl)c5)c(=O)[nH]4)C3)cc2)CC1 (stereo not given),10.5%,19.9%,61.5%,97.1%,64.5%,72.9%,60%,34.3%,33.1%,88.6%
Cn1ccnc1C(=O)/C=C/c1ccc(C(=O)Nc2ccccc2O)cc1,-21.2% (active),-11.9% (active),18.6%,79.3%,36.4%,54.7%,30.9%,-17.9% (active),78.9%,23.7%
C=C1C(=O)O[C@H]2[C@H]1CC/C(COC(=O)NCc1ccc(Cn3c(=O)sn(CCCCC)c3=O)cc1)=C\CC[C@@]1(C)O[C@@H]21,3.58% (active),-22.8% (active),58%,72.5%,29.5%,93.6%,24.1%,-56.1% (active),71%,99.8%
Cc1cc(S(=O)(=O)/N=C(\N)n2nc(C)c(C)c2C)c(SCc2ccccc2)cc1Cl,65.8%,26.5%,72.8%,90%,63.3%,106%,-20.8% (active),81%,77.4%,57.4%
O=C(CSc1nc2ccc([N+](=O)[O-])cc2[nH]1)Nc1ccc([N+](=O)[O-])cc1,10.7%,-17.5% (active),14.4%,63.3%,1.39% (active),27%,37.7%,18.5%,31.7%,36.3%
CC(C)(C)[Si](C)(C)OC1[C@@H](CNC(=O)NC(=O)NC(N)=O)O[C@@H](n2cnc3c(NC(=O)Nc4ccccc4)ncnc32)[C@H]1O[Si](C)(C)C(C)(C)C (stereo not given in full),40.8%,69.1%,23%,96.1%,66.7%,65.4%,78.4%,68.4%,77.1%,85.3%
CCC(=C(c1ccc(OCCN2CCCCC2)cc1)c1ccc(OCCN2CCCCC2)cc1)c1ccc(Cl)cc1,-49% (active),-59.8% (active),-75.4% (active),-95.4% (active),-90.2% (active),-85.7% (active),-87.9% (active),-83.9% (active),-77.1% (active),-84.6% (active)
COC(=O)C1Cc2ccccc2CN1C(=O)c1ccc2c(c1)Cc1ccccc1-2 (stereo not given),57.2% [50 µM],18.1% [50 µM],32.4% [50 µM],62.4% [50 µM],20.2% [50 µM],86% [50 µM],42.8% [50 µM],47% [50 µM],70.4% [50 µM],25.6% [50 µM]
O=C(/C=C(/C=C/c1ccc2[nH]ccc2c1)OB(F)F)/C=C/c1ccc2[nH]ccc2c1,2.78% (active),-31.2% (active),-29.9% (active),15.4%,2.28% (active),13.6%,5.09% (active),-16.2% (active),31.4%,14.3%
CSc1oc(C)nc1[P+](c1ccccc1)(c1ccccc1)c1ccccc1,30.6%,6.31% (active),60.1%,83.1%,34.6%,57.7%,60.6%,36.9%,55%,106%
CN(C)c1ccc(C(=O)OCCCCCCl)cc1,89.4%,106%,106%,75.6%,95.4%,102%,101%,95.4%,103%,97.6%
